Measurements published in PubChem BioAssay (Tox21).
A number with no mark means an inactive call. Calls of active or inactive are those of the source. Calls follow the shape of the full dose curve. Residues, ends and D or L forms follow the SMILES beside them.

molecular target: Acetylcholinesterase (Homo sapiens) (UniProt P22303); experiment: Acetylcholinesterase (AChE) small molecule antagonists: enzyme-based qHTS assay with human liver microsomes (AID 1347399); conditions: Potency: qHTS inhibition; outcome: qHTS inhibition; series mostly up to 115 µM; activity change, negative = inhibition: at the top concentration; also: nearly all actives have a fitted effect of over 60% in size
Text: National Center for Advancing Translational Sciences [NCATS]
Division of Preclinical Innovation [DPI]
U.S. Environmental Protection Agency [EPA]
National Institutes of Environmental Health Sciences [NIEHS]
National Toxicology Program [NTP]
U.S. Food and Drug Administration [FDA]
Acetylcholinesterase (AChE) is the primary cholinesterase in the body that hydrolyzes a key neurotransmitter, acetylcholine. Inhibition of AChE activity can lead to neurotoxicity. The known inhibitors include organophosphorous pesticides (OP), chemical warfare agents, drugs, and various phytochemicals. Some compounds like OP compounds may need metabolic activation to be active AChE inhibitors. The cytochrome P450 (CYP) superfamily in the human microsomes is responsible for the metabolism of various endogenous and exogenous compounds.
An enzyme-based assay with the recombinant human AChE, human liver microsomes and Amplite Colormetric acetylcholinesterase assay kit (AAT Bioquest, Sunnyvale, CA) was used to evaluate compounds in the Tox21 10K library that need metabolic activation for AChE inhibition. The assay uses 5, 5-dithiobis-(2-nitrobenzoic acid) (DTNB) to quantify the thiocholine produced from the hydrolysis of acetylthiocholine by AChE.
Tox21 Assay Protocol Summary:
For the enzyme-based AChE assay with microsomes addition, a mixture of human AChE (50 mU/mL) and human liver microsomes (0.25 mg/mL, final concentration) in 3 uL/well was dispensed into black, clear-bottom 1536-well plates using a Multidrop Combi dispenser (Thermo Scientific, MA). Then, 23 nL of compound or DMSO (vehicle control) was transferred into the assay plates by a Pintool Station (Wako Automation, CA). Following compound addition, 1 uL of NADPH (0.25 mg/mL, final concentration) was transferred to the assay plate by a Flying Reagent Dispenser (Beckman Coulter, CA). The plates were incubated for 30 min at 37 C and 5% CO2, followed by the addition of 4 uL of colorimetric detection cocktail solution (DTNB, acetylthiocholine) into each well using a Flying Reagent Dispenser (Beckman Coulter, CA) and then 10 min incubation at room temperature.
% is scaled to controls: 0 for no effect and ±100 for the full control effect; potency is read from the fitted curve at half-maximal effect.

Acetylcholinesterase (Homo sapiens), sequence (P22303 whole entry, looked up): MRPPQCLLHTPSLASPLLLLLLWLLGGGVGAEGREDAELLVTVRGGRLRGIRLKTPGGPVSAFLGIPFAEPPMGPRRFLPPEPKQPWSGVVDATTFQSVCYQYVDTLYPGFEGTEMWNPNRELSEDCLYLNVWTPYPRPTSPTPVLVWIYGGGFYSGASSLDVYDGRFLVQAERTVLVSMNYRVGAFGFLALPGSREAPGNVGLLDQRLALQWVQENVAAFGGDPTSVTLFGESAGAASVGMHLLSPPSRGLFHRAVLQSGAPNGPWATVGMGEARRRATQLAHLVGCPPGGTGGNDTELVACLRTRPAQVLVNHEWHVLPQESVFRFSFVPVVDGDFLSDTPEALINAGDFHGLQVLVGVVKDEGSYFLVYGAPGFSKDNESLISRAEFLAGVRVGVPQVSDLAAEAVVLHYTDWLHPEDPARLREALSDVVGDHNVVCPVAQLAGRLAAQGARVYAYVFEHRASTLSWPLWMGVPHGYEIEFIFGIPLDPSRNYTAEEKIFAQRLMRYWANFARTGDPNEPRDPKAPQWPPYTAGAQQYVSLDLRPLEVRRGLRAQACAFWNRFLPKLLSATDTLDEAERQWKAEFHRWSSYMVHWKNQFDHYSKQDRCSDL

| Compound | outcome | activity change, negative = inhibition | Potency |
| --- | --- | --- | --- |
| CNCC(O)c1ccc(O)c(O)c1 (stereo not given) | inactive |  |  |
| CC/C=C\CCCCCCCCCCOC(C)=O |  | -0.148% |  |
| CC(=O)S[C@@H]1CC2=CC(=O)CC[C@]2(C)[C@H]2CC[C@@]3(C)[C@@H](CC[C@@]34CCC(=O)O4)[C@H]12 |  | 0.522% |  |
| CCCCN1C=CN(C)C1 |  | 0.0718% [at 23.6 µM] |  |
| CC(=O)N[C@@H](CO)C(=O)N[C@@H](CC(=O)O)C(=O)N[C@@H](CCCCN)C(=O)N1CCC[C@H]1C(=O)O (Ac-SDKP-OH) |  | -1.01% [at 53 µM] |  |
| Cc1ccc(C)c(N)c1 |  | -0.849% |  |
| NC(=O)c1ccccc1 |  | -1.03% |  |
| CC(C)(O)c1ccc(C(C)(C)O)cc1 |  | 1.2% |  |
| O=C(OC(=O)c1ccccc1)c1ccccc1 |  | -0.282% |  |
| O=C(O)/C=C/c1ccc(O)c(O)c1 |  | 1.59% |  |
| COc1cc(OC)cc(OC)c1 |  | 0.355% [at 53 µM] |  |
| COC(=O)CC(C(C)=O)C(=O)OC (stereo not given) |  | -0.116% |  |
| O=C(CCCCCCC(=O)Nc1ccccc1)NO |  | -0.304% [at 53 µM] |  |
| NS(=O)(=O)c1cc(C(=O)NN2C[C@H]3[C@H]4CCC(C4)[C@H]3C2)ccc1Cl |  | -3.26% [at 53 µM] |  |
| OCCCc1cccnc1 |  | 0.472% |  |
| CCCCCCCCCCOCC(O)CN (stereo not given) |  | -1.18% [at 53 µM] |  |
| CC(C)C(=O)OCCc1ccccc1 |  | 0% |  |
| Cc1[nH]c(=O)c(C#N)cc1-c1ccncc1 |  |  | inactive |
| CN1CCCN=C1/C=C/c1cccs1 |  | -1.63% [at 53 µM] |  |
| O=C1CCCN1C1CCCCC1 |  | -0.295% |  |

| Compound | outcome | activity change, negative = inhibition | Potency |
| --- | --- | --- | --- |
| CCC(O)C(C)(C)C (stereo not given) |  | 0.341% |  |
| CCCCCCCCCCCCCCCC/C=C/C1CC(=O)OC1=O (stereo not given) |  | 2.74% [at 53 µM] |  |
| Cc1occc(=O)c1OC(=O)C(C)C |  | -1.13% |  |
| COc1ccc2c(c1)C(=O)N(CCc1ccc(S(=O)(=O)NC(=O)NC3CCCCC3)cc1)C(=O)C2(C)C |  | 0.669% [at 53 µM] |  |
| Cc1ccccc1N=C(N)N=C(N)N |  | -0.601% |  |
| CCCCCCOC(=O)CCCCC |  | 0.224% |  |
| Clc1cc(Cl)c2c(c1)N=C1CCCCCN1C2 |  |  | 3.89 µM (active) |
| CC(=O)c1ccc2c(c1)Cc1ccccc1-2 |  | 0.316% |  |
| CC(C)=CCCC(C)O (stereo not given) |  | -0.486% |  |
| CCN(CC)CCOc1ccc(C(O)(Cc2ccc(Cl)cc2)c2ccc(C)cc2)cc1 (stereo not given) |  | -1.34% [at 53 µM] |  |
| O=C(O)c1ccc2c(c1)nc(C(=O)NC1CCN(C3CC3)CC1)n2Cc1cc(-c2ccc(Cl)s2)on1 |  | 0.834% [at 23.6 µM] |  |
| COc1ccc(CCC(=O)c2c(O)cc(O[C@@H]3O[C@H](CO)[C@@H](O)[C@H](O)[C@H]3O[C@@H]3O[C@@H](C)[C@H](O)[C@@H](O)[C@H]3O)cc2O)cc1O |  | 0.171% |  |
| Cc1nc([N+](=O)[O-])cn1-c1ccc([N+](=O)[O-])cc1 |  | 0.211% [at 53 µM] |  |
| O=[N+]([O-])C1(Br)COCOC1 |  | -11.2% |  |
| CCOC(=O)c1ccccc1C(=C1C=C(Br)C(=O)C(Br)=C1)c1cc(Br)c(O)c(Br)c1 |  | 0.077% [at 53 µM] |  |
| CN1CCCCC1CCN1c2ccccc2Sc2ccc(S(C)=O)cc21 (stereo not given) |  | -1.1% [at 53 µM] |  |
| C=CC(C)(CCC=C(C)C)OC(=O)CC (stereo not given) |  | 1.19% |  |
| CS(C)=O |  | 1.6% |  |
| O=C(CCS)OCC(COC(=O)CCS)(COC(=O)CCS)COC(=O)CCS |  | -0.458% |  |
| COc1cc2nc(Cl)nc(N)c2cc1OC |  | -1.33% [at 53 µM] |  |
